Experimental data: PubChem BioAssay (EPA / NIEHS)
Results filed as inconclusive are left out. The source made the active and inactive calls. Rule for the calls, unless noted: active = hit-call score of the fitted dose curve at least 0.9, where 1 is the maximum; inconclusive = response in the unintended direction; inactive = score below 0.9.

Tests used:
[1] = TOX21_p53_BLA_p2_viability: Viability Assessment in the Tox21 HCT-116 p53 Agonism Beta-lactamase Assay, Phase 2 (AID 2283591);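 note: actives lower the ATP signal meaning cytotoxicity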
In short: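 HCT-116 p53-bla cells (4000/well) rested 5 h at 37C, then received compounds in DMSO (217-fold dilution) for 16 h at 37C, 5% CO2. After the CCF4 read, CellTiter-Glo was added; ATP luminescence was read after 30 min at room temperature.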

[2] = molecular target: Cellular tumor antigen p53 (Homo sapiens) (UniProt P04637); test: TOX21_p53_BLA_p2_ratio: Tox21 HCT-116 p53 Agonism Beta-lactamase Assay, Ratio, Phase 2 (AID 2283592)
In short: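 An inducible beta-lactamase reporter in HCT116 cells signals p53 pathway activation. After 16 h chemical exposure at 37C, cells load CCF4-AM substrate for 2 h at room temperature; activity is the cleaved/uncleaved emission ratio relative to DMSO.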

[3] = TOX21_p53_BLA_p3_viability: Viability Assessment in the Tox21 HCT-116 p53 Agonism Beta-lactamase Assay, Phase 3 (AID 2283593);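 note: cells exposed to compound for 16 h before reading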
In short: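 HCT-116 cells (4000/well) rested 5 h at 37C, then got DMSO compounds by pin tool (217-fold dilution) for 16 h at 37C, 5% CO2. After the bla read, CellTiter-Glo was added and luminescence read at 30 min, room temperature.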

[4] = molecular target: Cellular tumor antigen p53 (Homo sapiens) (UniProt P04637); test: TOX21_p53_BLA_p3_ratio: Tox21 HCT-116 p53 Agonism Beta-lactamase Assay, Ratio, Phase 3 (AID 2283596)
In short: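 HCT116 p53-bla cells (4000/well) given compound in DMSO (217-fold dilution) after 5 h, incubated 16 h at 37C. CCF4-AM substrate 2 h at room temperature; 460/530 nm emission ratio, gain fitted against DMSO.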

[5] = TOX21_p53_BLA_p4_viability: Viability Assessment in the Tox21 HCT-116 p53 Agonism Beta-lactamase Assay, Phase 4 (AID 2283597);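 note: hits lower the luminescence signal meaning cytotoxicity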
In short: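 Compound exposure of HCT116 cells lasts 16 h at 37C, 5% CO2, with DMSO stocks diluted 217-fold. Cellular ATP is then quantified by CellTiter-Glo luminescence after 30 min at room temperature.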

[6] = TOX21_p53_BLA_p5_viability: Viability Assessment in the Tox21 HCT-116 p53 Agonism Beta-lactamase Assay, Phase 5 (AID 2283600)
In short: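 Counter-readout for cytotoxicity: ATP-dependent luminescence from CellTiter-Glo, read in the beta-lactamase wells after 30 min at RT, following a 16 h compound exposure at 37C.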

[7] = molecular target: Cellular tumor antigen p53 (Homo sapiens) (UniProt P04637); test: TOX21_p53_BLA_p4_ratio: Tox21 HCT-116 p53 Agonism Beta-lactamase Assay, Ratio, Phase 4 (AID 2283601)
In short: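 HCT116 cells carrying an inducible beta-lactamase reporter were plated at 4000 cells/well, rested 5 h, then exposed to compounds in DMSO (217-fold dilution) for 16 h at 37C. CCF4-AM substrate was loaded 2 h at room temperature; 460/530 nm emission ratio scored gain-of-signal versus DMSO.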

[8] = molecular target: Cellular tumor antigen p53 (Homo sapiens) (UniProt P04637); test: TOX21_p53_BLA_p5_ratio: Tox21 HCT-116 p53 Agonism Beta-lactamase Assay, Ratio, Phase 5 (AID 2283599)
In short: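 HCT-116 cells carrying a p53-inducible beta-lactamase reporter were seeded at 4000 cells/well and dosed after 5 h with compound in DMSO (217-fold dilution). After 16 h at 37C, CCF4-AM substrate was added for 2 h, and the 460/530 nm emission ratio was scored as gain-of-signal versus DMSO.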

[9] = UKN5_HCS_SBAD2_cell_viability: Viability Assessment in the University of Konstanz (UKN) Leist Lab Neurite Outgrowth Assay in human iPSC-derived immature Dorsal Root Ganglia Neurons (UKN5) (AID 2284056; active = hit-call score of the fitted dose curve at least 0.9, where 1 is the maximum; inactive = score below 0.9)
In short: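 iPSC-derived immature peripheral neurons (SBAD2) seeded on Matrigel with CHIR99021, SU5402 and DAPT, dosed 1 h later for 24 h. Viability from Hoechst H-33342 and calcein-AM live staining, high-content imaging; bidirectional fit versus DMSO.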

[10] = UKN5_HCS_SBAD2_neurite_outgrowth: University of Konstanz (UKN) Leist Lab Neurite Outgrowth Assay in human iPSC-derived immature Dorsal Root Ganglia Neurons (UKN5) (AID 2284070; active = hit-call score of the fitted dose curve at least 0.9, where 1 is the maximum; inactive = score below 0.9); conditions: actives raise or lower the signal
In short: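 SBAD2 neurons, 24 h compound treatment, calcein-AM neurite area via HCS imaging; DMSO baseline, gain or loss of signal.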

[11] = UKN2_HCS_IMR90_neural_migration: University of Konstanz (UKN) Leist Lab Neural Crest Cell Migration Assay in human induced IMR90 Pluripotent Stem Cells (UKN2) (AID 2284204; active = hit-call score of the fitted dose curve at least 0.9, where 1 is the maximum; inactive = score below 0.9); conditions: actives raise or lower the signal
In short: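 iPSC-derived IMR90 neural crest cells on PLO/laminin/fibronectin were seeded around silicone stoppers; after stopper removal, migration in N2-S medium with EGF and FGF ran 24 h before 24 h chemical exposure. Calcein-AM/Hoechst high-content imaging; bidirectional fit versus DMSO.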

[12] = UKN4_HCS_LUHMES_neurite_outgrowth: University of Konstanz (UKN) Leist Lab Neurite Outgrowth Assay in human LUHMES cells (UKN4) (AID 2284206; active = hit-call score of the fitted dose curve at least 0.9, where 1 is the maximum; inactive = score below 0.9); conditions: actives raise or lower the signal
In short: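 2-day-differentiated LUHMES, 24 h cpd exposure, live calcein-AM + H-33342 stain, HCS fluorescence imaging of neurite area; DMSO = baseline, bidirectional fit.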

[13] = IUF_NPC1b_proliferation_BrdU_72hr: Leibniz Research Institute for Environmental Medicine (IUF) 72-hour Neural Progenitor Cell Bromodeoxyuridine (BrdU) Proliferation Assay (NPC1b) (AID 2284207; active = hit-call score of the fitted dose curve at least 0.9, where 1 is the maximum; inactive = score below 0.9)
In short: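 hNPC spheres (primary, GW 16-19 fetal cortex), single sphere/well, EGF+FGF medium; 72 h compound, no renewal; BrdU pulse last 16 h; luminescent ELISA; activity vs DMSO baseline; growth-factor withdrawal as positive control.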

[14] = IUF_NPC1a_proliferation_area_72hr: Leibniz Research Institute for Environmental Medicine (IUF) 72-hour Neural Progenitor Cell Proliferation Area Assay (NPC1a) (AID 2284208; active = hit-call score of the fitted dose curve at least 0.9, where 1 is the maximum; inactive = score below 0.9)
In short: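 Proliferation is scored as sphere area gain in primary human fetal neural progenitors treated for 72 h in EGF/FGF-containing medium. Viability, LDH and BrdU readouts come from the same wells.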

[15] = IUF_NPC1_viability_72hr: Viability Assessment at 72 hours in the Leibniz Research Institute for Environmental Medicine (IUF) Neural Progenitor Cell Proliferation Assay (NPC1) (AID 2284209; active = hit-call score of the fitted dose curve at least 0.9, where 1 is the maximum; inactive = score below 0.9)
In short: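 Each well receives one 0.3 mm progenitor sphere from fetal brain cortex; test chemical is added at plating and left three days. Viability comes from alamar blue fluorescence, multiplexed with LDH and BrdU readouts in the same well.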

[16] = UKN2_HCS_IMR90_cell_viability: Viability Assessment in the University of Konstanz (UKN) Leist Lab Neural Crest Cell Migration Assay in human induced IMR90 Pluripotent Stem Cells (UKN2) (AID 2284233; active = hit-call score of the fitted dose curve at least 0.9, where 1 is the maximum; inactive = score below 0.9;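 note: viability of neural crest cells differentiated from IMR90 iPSC measured by calcein-AM fluorescence imaging; cells exposed to compound for 24 h after a 24 h migration phase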)
In short: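 iPSC-derived (IMR90) neural crest cells seeded around silicone stoppers on PLO/laminin/fibronectin; after 24 h migration in N2-S with EGF/FGF, chemical added for 24 h. Calcein-AM/Hoechst stained 30 min, high-content imaged; bidirectional fit versus DMSO.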

[17] = IUF_NPC2c_oligodendrocyte_migration_120hr: Leibniz Research Institute for Environmental Medicine (IUF) 120-hour Neural Progenitor Cell Migration Assay for Oligodendrocyte Migration (NPC2c) (AID 2284297; active = hit-call score of the fitted dose curve at least 0.9, where 1 is the maximum; inactive = score below 0.9;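 note: O4-positive oligodendrocyte migration distance divided by radial glia migration distance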)
In short: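 Primary hNPC spheres migrating on extracellular matrix, exposed five days to a 7-point dilution series with solvent control. Oligodendrocyte migration was scored by high-content imaging of O4 immunostaining and expressed relative to radial glia distance.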

[18] = IUF_NPC2a_radial_glia_migration_120hr: Leibniz Research Institute for Environmental Medicine (IUF) 120-hour Neural Progenitor Cell Migration Assay for Radial Glia Migration (NPC2a) (AID 2284298; active = hit-call score of the fitted dose curve at least 0.9, where 1 is the maximum; inactive = score below 0.9)
In short: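 In this multiplexed test, fetal hNPC spheres migrate radially on poly-D-lysine/laminin in N2 medium (37C, 5% CO2, pH 7.2-7.6) under continuous compound exposure over five days. Migration is scored at 120 h from automated Hoechst nuclear imaging.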

[19] = IUF_NPC2a_radial_glia_migration_72hr: Leibniz Research Institute for Environmental Medicine (IUF) 72-hour Neural Progenitor Cell Migration Assay for Radial Glia Migration (NPC2a) (AID 2284299; active = hit-call score of the fitted dose curve at least 0.9, where 1 is the maximum; inactive = score below 0.9)
In short: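 Migration out of plated human neural progenitor spheres is scored at 72 h as the distance in um from the sphere core edge to the edge of the migration area. Values are the mean of four manual measurements per well, normalised to DMSO.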

[20] = IUF_NPC2b_neuronal_migration_120hr: Leibniz Research Institute for Environmental Medicine (IUF) 120-hour Neural Progenitor Cell Migration Assay for Neuron Migration (NPC2b) (AID 2284300; active = hit-call score of the fitted dose curve at least 0.9, where 1 is the maximum; inactive = score below 0.9)
In short: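 Neurons identified by TUBB3 immunostaining and Hoechst nuclei; migration distance measured automatically on fixed wells at 120 h, normalized to glia migration. Exposure spanned five days of differentiation in N2 medium, seven test concentrations.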

[21] = IUF_NPC3_neuronal_differentiation_120hr: Leibniz Research Institute for Environmental Medicine (IUF) 120-hour Neuronal Differentiation Assay (NPC3) (AID 2284301; active = hit-call score of the fitted dose curve at least 0.9, where 1 is the maximum; inactive = score below 0.9)
In short: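 Primary human fetal neural progenitor spheres (GW 16-19, 0.3 mm) plated on poly-D-lysine/laminin in N2 medium, exposed from day 0 for 120 h with half-medium refresh at day 3. TUBB3+ cells as percent of Hoechst nuclei in migration area; DMSO baseline.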

[22] = IUF_NPC4_neurite_length_120hr: Leibniz Research Institute for Environmental Medicine (IUF) 120-hour Neuronal Morphology Assay for Neurite Length (NPC4) (AID 2284302; active = hit-call score of the fitted dose curve at least 0.9, where 1 is the maximum; inactive = score below 0.9)
In short: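 Human fetal cortex (GW 16-19) neural progenitor spheres, 0.3 mm, were plated on poly-D-lysine/laminin in N2 differentiation medium and exposed from day 0 for 120 h, half-feeding at day 3. Mean TUBB3+ neurite length (µm) came from skeletonized images, relative to DMSO.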

[23] = IUF_NPC4_neurite_area_120hr: Leibniz Research Institute for Environmental Medicine (IUF) 120-hour Neuronal Morphology Assay for Neurite Area (NPC4) (AID 2284305)
In short: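 Human fetal cortex-derived neural progenitor spheres (0.3 mm, GW 16-19) plated on poly-D-lysine/laminin in N2 differentiation medium and exposed from day 0 for 120 h across 7 concentrations plus solvent control. Neurite area is mean pixel area per TUBB3-positive neuron via skeletonization, analysed relative to DMSO.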

[24] = IUF_NPC2-5_cytotoxicity_120hr: Cytotoxicity Assessment at 120 hours in the Leibniz Research Institute for Environmental Medicine (IUF) Neural Progenitor Cell Migration and Differentiation Assay (NPC2-5) (AID 2284307);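 note: LDH released into supernatant as membrane damage marker via resorufin fluorescence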
In short: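 Fluorescence (RFU) from LDH-driven resazurin reduction in medium supernatants measured loss of membrane integrity after 120 h of compound exposure of differentiating primary human neural progenitor spheres on an extracellular matrix.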

[25] = IUF_NPC2-5_cell_number_120hr: Cell Number Assessment at 120 hours in the Leibniz Research Institute for Environmental Medicine (IUF) Neural Progenitor Cell Migration and Differentiation Assay (NPC2-5) (AID 2284308; active = hit-call score of the fitted dose curve at least 0.9, where 1 is the maximum; inactive = score below 0.9;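 note: count of Hoechst-stained nuclei in migration zone around plated human neural progenitor spheres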)
In short: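 Cell number is taken as all Hoechst-positive nuclei detected in the area into which cells migrate out of the sphere, scored at 120 h and referenced to DMSO solvent control, which was kept at no more than 0.1%.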

[26] = IUF_NPC2-5_viability_120hr: Viability Assessment at 120 hours in the Leibniz Research Institute for Environmental Medicine (IUF) Neural Progenitor Cell Migration and Differentiation Assay (NPC2-5) (AID 2284312; active = hit-call score of the fitted dose curve at least 0.9, where 1 is the maximum; inactive = score below 0.9)
In short: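 Human fetal (GW 16-19) neural progenitor spheres of 0.3 mm were plated on poly-D-lysine/laminin in N2 differentiation medium and exposed from day 0 for 120 h, with half-medium refresh at day 3. Viability was read as alamar blue resazurin-to-resorufin fluorescence against DMSO.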

[27] = IUF_NPC1_cytotoxicity_72hr: Cytotoxicity Assessment at 72 hours in the Leibniz Research Institute for Environmental Medicine (IUF) Neural Progenitor Cell Proliferation Assay (NPC1) (AID 2284332);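 note: rising LDH signal means more cytotoxicity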
In short: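 hNPC spheres (fetal brain, gestational week 16-19) grown under proliferative EGF/FGF conditions, pH 7.2-7.6, were treated continuously for 72 h. Cytotoxicity came from LDH-coupled resazurin fluorescence in each well's supernatant.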

Sequence of Cellular tumor antigen p53 (Homo sapiens) (P04637 whole entry, looked up): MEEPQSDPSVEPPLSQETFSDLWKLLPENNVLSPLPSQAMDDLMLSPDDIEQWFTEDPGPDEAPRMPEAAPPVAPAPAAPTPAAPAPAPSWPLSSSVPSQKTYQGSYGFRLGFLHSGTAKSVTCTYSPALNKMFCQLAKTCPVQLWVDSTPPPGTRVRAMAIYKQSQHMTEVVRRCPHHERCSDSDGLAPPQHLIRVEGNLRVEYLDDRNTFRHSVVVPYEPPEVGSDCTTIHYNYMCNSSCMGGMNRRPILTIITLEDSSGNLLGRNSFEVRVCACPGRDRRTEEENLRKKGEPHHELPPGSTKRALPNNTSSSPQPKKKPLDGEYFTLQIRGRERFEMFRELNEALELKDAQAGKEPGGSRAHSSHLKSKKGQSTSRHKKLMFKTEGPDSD

O=C(O)CC[N+](=O)[O-]
outcome [1]: inactive
outcome [2]: inactive
outcome [3]: inactive
outcome [4]: inactive
outcome [5]: inactive
outcome [6]: inactive
outcome [7]: inactive

BrCCc1ccccc1
outcome [1]: inactive
outcome [2]: inactive
outcome [3]: inactive
outcome [4]: inactive
outcome [5]: inactive
outcome [6]: inactive

CNC1(c2ccccc2Cl)CCCCC1=O (stereo unspecified)
outcome [1]: inactive
outcome [2]: inactive
outcome [3]: inactive
outcome [4]: inactive
outcome [8]: inactive
outcome [6]: inactive
outcome [7]: inactive
outcome [9]: inactive
outcome [10]: inactive
outcome [11]: inactive
AC50 [12]: 34.1 µM (active)
outcome [13]: inactive
outcome [14]: inactive
outcome [15]: inactive
outcome [16]: inactive
outcome [17]: inactive
outcome [18]: inactive
outcome [19]: inactive
outcome [20]: inactive
AC50 [21]: 74.2 µM (active)
outcome [22]: inactive
outcome [23]: inactive
AC50 [24]: 1.48 µM (active)
outcome [25]: inactive
outcome [26]: inactive
outcome [27]: inactive

O=C(NC(=O)c1ccccc1Cl)Nc1ccc(OC(F)(F)F)cc1
outcome [1]: inactive
outcome [2]: inactive
outcome [3]: inactive
outcome [4]: inactive
outcome [8]: inactive
outcome [6]: inactive
outcome [7]: inactive
